From the supplement of paper PMC11732987, “Enantioselective OTUD7B fragment discovery through chemoproteomics screening and high-throughput optimisation” (Communications Chemistry, 2025)

Legend:
Experiment in all cases: log2 ratio of Biotin-Ahx-Ub-VS probe labelling (fragment/DMSO); higher = less target engagement (more negative = stronger competition), active = hit call of the paper (q ≤ 0.05, log2 ratio ≤ -1)
Conditions in all cases: compound concentration: 200 uM; treatment time: 3 h
USP34 = USP34 (UniProt Q70CQ2)
Method in brief: (§1)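 Each value is an average log2 ratio of fragment to vehicle, tested by unpaired t-test. The underlying Spectronaut label-free quantities were global-median-normalised, and only proteins with ≥2 unique peptides were included. Triplicate HEK293T lysate samples (495 µg) were exposed to fragment at 200 µM or vehicle for 3 h, then to Biotin-Ahx-Ub-VS at 0.5 µM final for 1 h, before NeutrAvidin enrichment of labelled DUBs, LysC and trypsin digestion, and diaPASEF LC-MS/MS.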

USP36 = target: T1, USP36 (UniProt Q9P275)
T1 sequence (whole entry): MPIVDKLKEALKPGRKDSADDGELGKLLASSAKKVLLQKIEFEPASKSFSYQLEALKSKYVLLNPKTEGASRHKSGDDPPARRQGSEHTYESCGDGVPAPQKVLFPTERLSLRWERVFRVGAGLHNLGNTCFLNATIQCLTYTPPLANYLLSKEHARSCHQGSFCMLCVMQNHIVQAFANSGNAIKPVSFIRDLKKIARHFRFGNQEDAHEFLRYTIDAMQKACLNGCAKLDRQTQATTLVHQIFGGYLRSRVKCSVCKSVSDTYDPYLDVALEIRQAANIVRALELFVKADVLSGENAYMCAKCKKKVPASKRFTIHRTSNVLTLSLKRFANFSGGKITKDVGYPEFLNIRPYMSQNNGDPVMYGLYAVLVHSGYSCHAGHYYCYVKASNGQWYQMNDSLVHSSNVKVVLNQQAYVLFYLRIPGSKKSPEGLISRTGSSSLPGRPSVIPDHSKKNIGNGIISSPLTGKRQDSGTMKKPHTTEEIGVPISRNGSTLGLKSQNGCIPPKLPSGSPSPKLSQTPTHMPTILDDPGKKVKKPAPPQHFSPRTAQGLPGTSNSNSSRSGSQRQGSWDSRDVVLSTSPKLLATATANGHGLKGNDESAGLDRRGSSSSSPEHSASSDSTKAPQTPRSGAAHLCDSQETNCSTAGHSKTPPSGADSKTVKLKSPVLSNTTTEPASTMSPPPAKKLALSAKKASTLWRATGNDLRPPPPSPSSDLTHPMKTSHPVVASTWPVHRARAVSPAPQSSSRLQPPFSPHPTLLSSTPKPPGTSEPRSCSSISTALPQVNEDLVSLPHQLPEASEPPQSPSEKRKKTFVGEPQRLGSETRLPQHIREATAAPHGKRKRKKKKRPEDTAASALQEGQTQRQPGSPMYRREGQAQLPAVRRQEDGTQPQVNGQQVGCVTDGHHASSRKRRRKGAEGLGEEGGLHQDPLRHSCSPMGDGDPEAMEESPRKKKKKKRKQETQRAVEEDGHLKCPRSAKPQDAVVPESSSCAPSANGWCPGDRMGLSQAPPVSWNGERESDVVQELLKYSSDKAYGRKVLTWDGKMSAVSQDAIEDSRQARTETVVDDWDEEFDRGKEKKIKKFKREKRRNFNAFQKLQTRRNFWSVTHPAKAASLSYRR
Method in brief: as §1

USP38 = target: T2, USP38 (UniProt Q8NB14)
T2 sequence (whole entry): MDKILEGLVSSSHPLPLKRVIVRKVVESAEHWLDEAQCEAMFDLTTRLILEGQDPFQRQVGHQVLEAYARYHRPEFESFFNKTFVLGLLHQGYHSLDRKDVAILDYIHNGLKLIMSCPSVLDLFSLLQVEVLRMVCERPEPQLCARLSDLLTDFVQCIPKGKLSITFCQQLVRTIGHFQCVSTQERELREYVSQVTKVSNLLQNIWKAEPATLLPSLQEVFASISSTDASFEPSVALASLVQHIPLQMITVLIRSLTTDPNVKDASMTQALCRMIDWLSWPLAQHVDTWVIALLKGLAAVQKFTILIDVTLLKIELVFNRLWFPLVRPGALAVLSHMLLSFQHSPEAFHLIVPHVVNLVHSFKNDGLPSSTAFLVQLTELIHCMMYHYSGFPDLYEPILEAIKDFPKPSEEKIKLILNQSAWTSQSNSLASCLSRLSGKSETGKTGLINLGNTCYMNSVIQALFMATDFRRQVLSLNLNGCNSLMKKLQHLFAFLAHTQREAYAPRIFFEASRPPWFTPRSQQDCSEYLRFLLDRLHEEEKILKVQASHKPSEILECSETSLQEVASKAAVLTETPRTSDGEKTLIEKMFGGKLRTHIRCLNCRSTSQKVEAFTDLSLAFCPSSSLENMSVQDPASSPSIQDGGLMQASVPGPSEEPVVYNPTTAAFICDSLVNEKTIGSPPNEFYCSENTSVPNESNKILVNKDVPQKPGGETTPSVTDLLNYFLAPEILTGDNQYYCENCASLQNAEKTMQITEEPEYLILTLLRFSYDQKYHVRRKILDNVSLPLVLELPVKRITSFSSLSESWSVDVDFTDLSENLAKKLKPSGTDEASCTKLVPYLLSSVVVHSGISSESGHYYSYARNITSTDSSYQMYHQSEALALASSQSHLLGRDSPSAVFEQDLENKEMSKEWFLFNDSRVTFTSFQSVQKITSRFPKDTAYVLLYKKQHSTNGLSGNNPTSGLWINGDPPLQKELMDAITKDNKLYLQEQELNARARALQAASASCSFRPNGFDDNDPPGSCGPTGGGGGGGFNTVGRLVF
Method in brief: as §1

USP39 = target: T3, USP39 (UniProt Q53GS9)
T3 sequence (whole entry): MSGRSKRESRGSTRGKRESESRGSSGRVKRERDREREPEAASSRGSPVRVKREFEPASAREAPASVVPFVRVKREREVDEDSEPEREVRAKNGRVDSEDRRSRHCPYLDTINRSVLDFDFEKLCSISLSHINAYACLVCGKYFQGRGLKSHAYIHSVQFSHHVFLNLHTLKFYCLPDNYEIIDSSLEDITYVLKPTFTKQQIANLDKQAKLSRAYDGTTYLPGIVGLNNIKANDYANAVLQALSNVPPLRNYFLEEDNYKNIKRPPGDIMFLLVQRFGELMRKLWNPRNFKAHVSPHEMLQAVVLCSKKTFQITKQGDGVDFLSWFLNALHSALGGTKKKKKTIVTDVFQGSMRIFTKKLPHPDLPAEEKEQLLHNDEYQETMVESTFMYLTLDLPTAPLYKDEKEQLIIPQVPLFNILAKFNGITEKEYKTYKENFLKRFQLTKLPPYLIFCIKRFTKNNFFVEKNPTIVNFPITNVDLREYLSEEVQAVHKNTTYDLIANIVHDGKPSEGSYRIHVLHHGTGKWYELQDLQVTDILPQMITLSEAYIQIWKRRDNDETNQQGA
Method in brief: as §1

USP4 = target: T4, USP4 (UniProt Q13107)
T4 sequence (whole entry): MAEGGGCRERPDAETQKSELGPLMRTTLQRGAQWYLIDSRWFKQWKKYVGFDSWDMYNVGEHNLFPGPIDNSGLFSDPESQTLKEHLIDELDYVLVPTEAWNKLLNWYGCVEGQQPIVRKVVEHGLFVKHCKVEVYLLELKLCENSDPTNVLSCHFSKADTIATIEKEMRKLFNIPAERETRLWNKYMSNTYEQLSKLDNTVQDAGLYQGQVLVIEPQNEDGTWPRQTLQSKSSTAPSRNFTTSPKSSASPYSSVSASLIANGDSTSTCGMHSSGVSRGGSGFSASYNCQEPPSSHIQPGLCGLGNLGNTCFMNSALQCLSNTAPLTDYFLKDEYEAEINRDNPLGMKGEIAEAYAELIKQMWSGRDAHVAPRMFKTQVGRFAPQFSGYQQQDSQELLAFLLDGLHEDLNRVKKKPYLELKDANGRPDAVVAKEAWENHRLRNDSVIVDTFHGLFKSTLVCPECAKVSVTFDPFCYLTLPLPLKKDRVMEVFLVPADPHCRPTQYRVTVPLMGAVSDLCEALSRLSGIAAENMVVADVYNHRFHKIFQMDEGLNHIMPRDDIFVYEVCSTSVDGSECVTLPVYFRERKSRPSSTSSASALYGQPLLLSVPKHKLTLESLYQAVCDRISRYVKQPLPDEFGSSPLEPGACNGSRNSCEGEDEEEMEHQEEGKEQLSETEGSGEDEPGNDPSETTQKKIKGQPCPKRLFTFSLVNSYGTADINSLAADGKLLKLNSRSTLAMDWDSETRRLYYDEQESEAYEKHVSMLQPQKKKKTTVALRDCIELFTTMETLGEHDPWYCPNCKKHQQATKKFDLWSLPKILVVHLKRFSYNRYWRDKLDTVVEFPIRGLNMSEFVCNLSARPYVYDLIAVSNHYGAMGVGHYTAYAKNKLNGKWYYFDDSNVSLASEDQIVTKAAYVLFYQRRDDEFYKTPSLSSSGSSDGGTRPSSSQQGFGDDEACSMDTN
Method in brief: as §1

Measured: log2 ratio of Biotin-Ahx-Ub-VS probe labelling

Chain of USP34 (Q70CQ2 whole entry, the tested form may be a part): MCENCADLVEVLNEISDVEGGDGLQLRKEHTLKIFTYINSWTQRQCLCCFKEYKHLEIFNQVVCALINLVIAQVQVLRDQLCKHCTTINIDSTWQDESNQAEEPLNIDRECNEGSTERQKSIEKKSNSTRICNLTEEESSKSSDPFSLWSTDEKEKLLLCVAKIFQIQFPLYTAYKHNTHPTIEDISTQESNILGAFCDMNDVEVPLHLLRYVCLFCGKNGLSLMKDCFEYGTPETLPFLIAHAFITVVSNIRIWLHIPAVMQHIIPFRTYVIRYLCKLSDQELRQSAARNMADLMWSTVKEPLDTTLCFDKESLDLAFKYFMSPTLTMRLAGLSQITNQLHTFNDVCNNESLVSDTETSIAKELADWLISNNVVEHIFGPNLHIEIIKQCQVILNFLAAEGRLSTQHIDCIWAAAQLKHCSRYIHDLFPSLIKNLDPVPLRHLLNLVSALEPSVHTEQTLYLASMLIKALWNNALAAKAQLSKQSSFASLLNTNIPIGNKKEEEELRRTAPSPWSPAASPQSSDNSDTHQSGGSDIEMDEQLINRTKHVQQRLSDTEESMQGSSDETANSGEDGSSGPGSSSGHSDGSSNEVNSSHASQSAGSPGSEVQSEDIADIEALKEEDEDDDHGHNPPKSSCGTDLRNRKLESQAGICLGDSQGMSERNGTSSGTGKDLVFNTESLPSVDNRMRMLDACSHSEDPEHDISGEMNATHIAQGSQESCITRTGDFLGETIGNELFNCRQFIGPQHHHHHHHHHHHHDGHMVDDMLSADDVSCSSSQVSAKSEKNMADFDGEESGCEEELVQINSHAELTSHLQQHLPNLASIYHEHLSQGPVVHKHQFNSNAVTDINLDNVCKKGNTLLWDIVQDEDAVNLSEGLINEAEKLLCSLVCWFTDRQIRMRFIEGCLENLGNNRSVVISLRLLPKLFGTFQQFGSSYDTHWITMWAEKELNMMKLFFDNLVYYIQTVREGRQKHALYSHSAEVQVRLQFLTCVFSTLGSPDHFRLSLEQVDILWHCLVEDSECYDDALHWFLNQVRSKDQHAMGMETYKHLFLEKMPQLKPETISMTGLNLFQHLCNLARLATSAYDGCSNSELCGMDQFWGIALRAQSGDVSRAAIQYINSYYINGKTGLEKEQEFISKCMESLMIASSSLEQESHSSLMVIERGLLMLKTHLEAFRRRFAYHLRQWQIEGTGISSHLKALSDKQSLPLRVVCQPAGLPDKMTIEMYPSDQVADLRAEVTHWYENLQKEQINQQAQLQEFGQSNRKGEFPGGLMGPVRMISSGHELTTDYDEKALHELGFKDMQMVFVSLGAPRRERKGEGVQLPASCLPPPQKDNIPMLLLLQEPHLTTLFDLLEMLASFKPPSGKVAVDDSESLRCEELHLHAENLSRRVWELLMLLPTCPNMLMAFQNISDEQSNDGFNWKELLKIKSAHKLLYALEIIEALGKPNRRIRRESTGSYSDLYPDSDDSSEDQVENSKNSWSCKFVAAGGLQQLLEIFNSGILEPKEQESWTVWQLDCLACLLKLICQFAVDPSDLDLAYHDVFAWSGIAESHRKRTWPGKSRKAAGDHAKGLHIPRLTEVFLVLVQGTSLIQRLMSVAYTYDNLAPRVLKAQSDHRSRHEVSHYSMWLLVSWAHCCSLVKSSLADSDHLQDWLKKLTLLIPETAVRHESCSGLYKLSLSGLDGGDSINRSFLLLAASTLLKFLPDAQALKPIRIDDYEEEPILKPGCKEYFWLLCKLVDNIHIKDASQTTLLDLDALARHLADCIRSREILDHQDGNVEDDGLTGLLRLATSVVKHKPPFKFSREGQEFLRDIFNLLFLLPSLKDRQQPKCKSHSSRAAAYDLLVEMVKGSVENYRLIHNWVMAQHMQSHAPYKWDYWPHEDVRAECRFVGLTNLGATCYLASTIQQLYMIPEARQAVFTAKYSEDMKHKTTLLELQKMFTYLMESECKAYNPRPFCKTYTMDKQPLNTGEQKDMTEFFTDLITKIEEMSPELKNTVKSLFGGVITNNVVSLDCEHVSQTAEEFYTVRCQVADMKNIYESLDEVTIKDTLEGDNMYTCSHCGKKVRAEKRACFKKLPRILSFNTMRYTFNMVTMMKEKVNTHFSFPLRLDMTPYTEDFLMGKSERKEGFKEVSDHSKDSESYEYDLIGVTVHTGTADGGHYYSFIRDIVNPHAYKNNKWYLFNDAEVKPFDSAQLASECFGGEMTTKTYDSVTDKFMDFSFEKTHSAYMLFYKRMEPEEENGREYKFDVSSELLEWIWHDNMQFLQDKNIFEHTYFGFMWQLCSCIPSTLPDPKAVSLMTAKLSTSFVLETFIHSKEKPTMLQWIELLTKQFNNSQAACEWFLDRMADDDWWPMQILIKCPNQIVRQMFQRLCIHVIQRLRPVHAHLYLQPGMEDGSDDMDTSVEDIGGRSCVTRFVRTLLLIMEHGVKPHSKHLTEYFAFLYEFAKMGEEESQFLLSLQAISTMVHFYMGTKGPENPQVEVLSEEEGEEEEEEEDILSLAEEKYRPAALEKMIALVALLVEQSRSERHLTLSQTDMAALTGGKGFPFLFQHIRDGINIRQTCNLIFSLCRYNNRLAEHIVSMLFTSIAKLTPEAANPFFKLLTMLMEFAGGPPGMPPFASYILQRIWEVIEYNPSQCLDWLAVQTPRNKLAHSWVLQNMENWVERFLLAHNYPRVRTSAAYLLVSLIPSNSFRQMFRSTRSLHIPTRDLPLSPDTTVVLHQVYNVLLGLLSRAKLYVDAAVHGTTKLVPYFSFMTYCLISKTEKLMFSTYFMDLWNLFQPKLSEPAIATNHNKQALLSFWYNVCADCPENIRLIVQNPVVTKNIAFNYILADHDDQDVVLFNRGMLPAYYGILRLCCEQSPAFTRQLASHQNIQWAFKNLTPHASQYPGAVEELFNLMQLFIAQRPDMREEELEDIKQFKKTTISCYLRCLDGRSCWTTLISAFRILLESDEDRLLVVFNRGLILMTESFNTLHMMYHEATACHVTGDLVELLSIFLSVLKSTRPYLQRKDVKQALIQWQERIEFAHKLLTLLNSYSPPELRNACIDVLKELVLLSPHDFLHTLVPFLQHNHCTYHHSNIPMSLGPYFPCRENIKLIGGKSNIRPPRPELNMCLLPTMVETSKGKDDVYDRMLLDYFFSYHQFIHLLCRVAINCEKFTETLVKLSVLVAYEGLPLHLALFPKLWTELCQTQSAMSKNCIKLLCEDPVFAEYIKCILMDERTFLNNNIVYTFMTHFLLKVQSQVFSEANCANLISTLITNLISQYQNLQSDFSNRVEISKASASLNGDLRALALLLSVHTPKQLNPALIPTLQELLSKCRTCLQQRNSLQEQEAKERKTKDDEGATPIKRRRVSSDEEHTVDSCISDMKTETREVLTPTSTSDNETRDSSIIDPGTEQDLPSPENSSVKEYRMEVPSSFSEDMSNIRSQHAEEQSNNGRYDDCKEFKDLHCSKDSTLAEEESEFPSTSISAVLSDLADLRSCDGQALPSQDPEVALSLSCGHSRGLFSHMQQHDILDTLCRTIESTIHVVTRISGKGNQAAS

Cc1cc(NC(=O)CCl)n(-c2ccccc2)n1
inactive: USP34 -0.374 | USP36 -0.0233 | USP38 -0.067 | USP39 -0.12 | USP4 0.0467
